Among the data in PubChem BioAssay (NCI) are growth values, retold here.

This is part of a sample that, as a whole, favours compounds with a hit. Of some 83,000 tested, about 20% had one in any assay.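 Plates (96-well) were seeded with cells, treated with compound at one concentration, and incubated for 48 hours before percent growth was determined.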 Values without a mark were called inactive. Calls of active or inactive are those of the source.

The subject of this assay is NCI-H522 lung. As to the kind of experiment: NCI-60 one-dose screen, 48 h (100 = growth as untreated, 0 = no growth, -100 = all killed). As to conditions: 10 µM unless noted. Here is the method: Growth inhibition of the NCI-H522 human Non-Small Cell Lung tumor cell line is measured as a screen for anti-cancer activity. Cells are grown in 96 well plates and exposed to the test compound for 48 hours. Compounds are tested at a single concentration, which is 10^-5 M for most compounds. The reported endpoint is percent growth (GI% or GIPRCNT), where numbers from 0 - 100% represent growth inhibition, and numbers from -100% - 0 represent cell death. For example, a value of 40 represents 60% growth inhibition. A value of 0 means no net growth occurred over the course of the experiment. A value of -40 indicates 40% of cells at the beginning of the experiment died by the end of the experiment. A value of -100 means all cells are dead at the end of the experiment.
NCI-60 Human Tumor Cell Lines Screen was performed using the standard one-dose NCI protocol, which is described in more detail at https://dtp.cancer.gov/discovery_development/nci-60/default.htm.
Compounds with GIPRCNT values below 10 were considered active. Activity score was based on GIPRCNT using the following formula: […]
Score is 0 for GIPRCNT values of 100 or above, 50 for GIPRCNT values of 0, and 100 for GIPRCNT values of -100.
Regarding `Cc1ccc(S(=O)(=O)n2cc(C(=O)C(=O)Nc3ccncc3)c3ccccc32)cc1`, the growth is 1.71% (active). For the molecule `CC(C)(C)OC(=O)NCCc1ccc(N=C=S)cc1`, the growth was 16.1%. The figure for `N#Cc1c(Nc2ccccc2)nc2n(c1=O)-c1ccccc1Sc1ccccc1-2` is 75.2%; for `COc1cc2c(cc1OCCCCCn1c3ccccc3c3ccccc31)N=C[C@@H]1CCCN1C2=O` it is -22.3% (active).

Turning to `Cc1nc2ncccc2nc1Nc1ccc(S(=O)(=O)Nc2cncs2)cc1`, the growth was 103%. The figure for `CC(C)CSc1nc(NN)c(C#N)c(-c2ccccc2)n1` is 88.2%; for `CCCCOc1ccc(/C=C2/SC(N3CCCC3)=NC2=O)cc1` it is 82.4%; for `Clc1cc(Cl)c2nc(-c3ccc(-c4ccc(/C=N/NC5=NCCN5)cc4)s3)cn2c1` it is 103%. For the molecule `O=C(Nc1ccc(NCCN2CCOCC2)nc1)c1ccc([N+](=O)[O-])cc1`, the growth was 95.2%. The figure for `NNc1cccc(/C=C/c2ccccc2)cc1=O` is 57.7%; for `O=C1C(Cl)=C(Nc2ccccn2)C(=O)c2ccccc21` it is 58.3%; for `O=C1Nc2ccc3c(c2/C1=C\c1cc2c(cc1Br)OCO2)OCO3` it is 16.4%. Then `Clc1cc2c(nn1)Nc1ccccc1S2`, with 56.5%; and `O=C(c1ccccc1)C1OC1c1ccc([N+](=O)[O-])cc1` (stereo not given), with 31.4%; and `COc1cc(/C=C/C(=O)c2c(C)nc3ccccc3c2C)ccc1OCCCCOc1cc2c(cc1OC)C(=O)N1CCC[C@H]1C=N2`, with -32.2% (active). Then `O=C(Nc1ccncc1)C(=O)c1cn(S(=O)(=O)c2ccccc2F)c2ccccc12`, with -24.6% (active); and `C1=Cc2ccccc2N(c2nnc(-c3ccccc3)o2)c2ccccc21`, with 92.8%; and `C=C1CC2(OC1=O)C(=O)N(CCCN1C(=O)C3(CC(=C)C(=O)O3)c3ccccc31)c1ccccc12` (stereo not given), with -78% (active).

Take `Cc1ccc(Nc2nnc(-c3ccc(Cl)cc3)o2)c(C)c1`: the growth is 41%. The figure for `C=C1CCC2C(C)(CO)C(O)CCC2(C)C1C/C=C1/C(=O)OCC1Oc1ccccc1C` (stereo not given) is 23.8%; for `CCN1CCN(c2nc(NNC(=O)c3ccccc3)nc(N3CCN(C(c4ccccc4)c4ccccc4)CC3)n2)CC1` it is 65.8%; for `Clc1ccccc1-c1nc2ccccc2[nH]1` it is 87.9%.

`COc1cc(/C(C#N)=C/c2ccc3c(c2OC)OCO3)cc2c1OCO2`: the growth is -19.1% (active).

In the case of `O=C1c2ccccc2-c2ccccc2C1(Cl)Cl`, the growth was -88.6% (active). Then `COc1ccc(-c2c(N)n[nH]c2-c2cc3c(c(OC)c2OC)OCO3)cc1`, with 81.5%; and `O=C(CSc1nc2ccccc2[nH]1)c1ccc(N2CCOCC2)cc1`, with 102%. Then `O=[N+]([O-])c1ccc(C(c2ccccc2)c2ccccc2)cc1`, with 87%; and `CCN(CC)CCC(CNc1ccnc2cc(Cl)ccc12)c1ccccc1` (stereo not given), with 18%; and `Cc1ccc2ccccc2c1C[n+]1ccccc1`, with 100%. With `S=c1[nH]nc(-c2cc3ccc2CCc2ccc(cc2)CC3)n1-c1ccccc1`, the growth was 87.3%. Turning to `C=C(C)[C@@H]1C[C@H](O)Cc2cc(F)ccc2N1`, the growth was 93.7%.

With `Cc1cc(N/N=C/c2nc(-c3ccccc3)oc2C)c2cc(Br)ccc2n1`, the growth is 80.6%. Then `CC(C)c1ccc2occ(C=C3C(=O)NC(=O)NC3=O)c(=O)c2c1`, with 88.7%; and `Oc1ccc2cc(Br)ccc2c1-c1c(O)ccc2cc(Br)ccc12`, with 53.9%; and `COc1cc(C2NN=C3c4ccccc4CCC32)cc(OC)c1OC` (stereo not given), with 81.2%. Regarding `C=C[C@@H]1C[C@@H]2Cc3c(C)cc(C)cc3N1O2`, the growth was 99.2%. Then `COc1ccc(C2C=C(c3ccc(Cl)cc3)N=C3SC=C(C)N32)c(Br)c1` (stereo not given), with 23%; and `CC(C)(C)NCCC(O)c1cc2c(Cl)cc(Cl)cc2c2cc(C(F)(F)F)ccc12` (stereo not given), with -81.8% (active); and `COc1ccc(C(=O)N2NC(=O)/C(=C/c3cn(-c4ccccc4)nc3-c3ccccc3)N=C2c2ccccc2)cc1`, with 95.9%. Then `CCN(CC)CCCC(C)Nc1c2ccc(Cl)cc2nc2cc(OC)c(OC)cc12` (stereo not given), with 14.9%.
